Experimental findings from ChEMBL document CHEMBL1961873, “Compounds: GSK PKIS; Assays: Nanosyn kinase panel” (2012) are described below.

Values joined by “and” are separate entries in the source; they are usually repeats but may differ in a detail not shown here. Equal values may be shown once.

The target of assay [1] is Tyrosine-protein kinase SYK (Homo sapiens) (UniProt P43405). The settings on record: at 1 µM.
In assay [2] the target is T1, Tyrosine-protein kinase Tec (Homo sapiens) (UniProt P42680).
T1 sequence (whole entry): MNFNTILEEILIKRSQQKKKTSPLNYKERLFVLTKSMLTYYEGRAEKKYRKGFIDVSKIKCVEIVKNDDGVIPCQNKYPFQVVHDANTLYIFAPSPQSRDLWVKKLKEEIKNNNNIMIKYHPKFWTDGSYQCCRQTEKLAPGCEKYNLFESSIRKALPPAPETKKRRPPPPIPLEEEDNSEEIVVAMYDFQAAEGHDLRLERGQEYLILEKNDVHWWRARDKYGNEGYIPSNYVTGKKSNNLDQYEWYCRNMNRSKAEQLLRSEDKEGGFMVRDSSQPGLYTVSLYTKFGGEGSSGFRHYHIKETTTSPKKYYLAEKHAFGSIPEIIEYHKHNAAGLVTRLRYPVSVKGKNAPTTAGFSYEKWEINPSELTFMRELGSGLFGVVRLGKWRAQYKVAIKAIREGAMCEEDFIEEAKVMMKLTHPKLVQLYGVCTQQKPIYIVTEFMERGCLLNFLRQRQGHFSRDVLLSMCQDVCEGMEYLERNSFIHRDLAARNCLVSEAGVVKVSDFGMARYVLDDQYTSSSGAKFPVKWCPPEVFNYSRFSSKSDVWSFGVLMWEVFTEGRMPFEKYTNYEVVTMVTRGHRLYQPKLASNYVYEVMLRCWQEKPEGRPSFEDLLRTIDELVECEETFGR
The settings on record: at 0.1 µM.

For assay [3], the target named is T1, Tyrosine-protein kinase Tec (Homo sapiens). The settings on record: at 1 µM.
Assay [4] deals with Angiopoietin-1 receptor (Homo sapiens) (UniProt Q02763). The settings on record: at 0.1 µM.
Assay [5] has the same target. The settings on record: at 1 µM.
The target of assay [6] is T2, Non-receptor tyrosine-protein kinase TNK1 (Homo sapiens) (UniProt Q13470).
T2 sequence (whole entry): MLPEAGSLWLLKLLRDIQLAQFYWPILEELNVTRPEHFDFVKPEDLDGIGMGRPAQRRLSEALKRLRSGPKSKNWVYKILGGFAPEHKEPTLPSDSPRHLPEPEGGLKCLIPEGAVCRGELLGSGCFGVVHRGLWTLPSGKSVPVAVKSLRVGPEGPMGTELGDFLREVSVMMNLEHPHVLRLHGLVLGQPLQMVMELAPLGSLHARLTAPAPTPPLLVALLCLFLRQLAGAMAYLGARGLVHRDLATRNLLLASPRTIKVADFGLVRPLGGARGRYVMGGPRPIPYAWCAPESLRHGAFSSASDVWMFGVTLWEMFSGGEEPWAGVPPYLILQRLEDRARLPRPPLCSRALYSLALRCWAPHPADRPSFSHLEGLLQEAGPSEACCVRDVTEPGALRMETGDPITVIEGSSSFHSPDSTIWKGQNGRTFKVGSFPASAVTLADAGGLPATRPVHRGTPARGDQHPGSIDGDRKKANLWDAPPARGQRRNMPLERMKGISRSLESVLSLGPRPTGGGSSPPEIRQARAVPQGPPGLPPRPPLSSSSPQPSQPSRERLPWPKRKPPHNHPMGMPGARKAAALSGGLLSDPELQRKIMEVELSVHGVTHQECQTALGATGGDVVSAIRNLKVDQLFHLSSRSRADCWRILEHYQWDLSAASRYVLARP
The settings on record: at 0.1 µM.

Assay [7] deals with T2, Non-receptor tyrosine-protein kinase TNK1 (Homo sapiens). The settings on record: at 1 µM.
Assay [8] concerns the target Activated CDC42 kinase 1 (Homo sapiens) (UniProt Q07912). The settings on record: at 0.1 µM.
Assay [9] shares this target. The settings on record: at 1 µM.
Assay [10] addresses High affinity nerve growth factor receptor (Homo sapiens) (UniProt P04629). The settings on record: at 0.1 µM.

Sequence of Activated CDC42 kinase 1 (Homo sapiens) (Q07912 whole entry, looked up): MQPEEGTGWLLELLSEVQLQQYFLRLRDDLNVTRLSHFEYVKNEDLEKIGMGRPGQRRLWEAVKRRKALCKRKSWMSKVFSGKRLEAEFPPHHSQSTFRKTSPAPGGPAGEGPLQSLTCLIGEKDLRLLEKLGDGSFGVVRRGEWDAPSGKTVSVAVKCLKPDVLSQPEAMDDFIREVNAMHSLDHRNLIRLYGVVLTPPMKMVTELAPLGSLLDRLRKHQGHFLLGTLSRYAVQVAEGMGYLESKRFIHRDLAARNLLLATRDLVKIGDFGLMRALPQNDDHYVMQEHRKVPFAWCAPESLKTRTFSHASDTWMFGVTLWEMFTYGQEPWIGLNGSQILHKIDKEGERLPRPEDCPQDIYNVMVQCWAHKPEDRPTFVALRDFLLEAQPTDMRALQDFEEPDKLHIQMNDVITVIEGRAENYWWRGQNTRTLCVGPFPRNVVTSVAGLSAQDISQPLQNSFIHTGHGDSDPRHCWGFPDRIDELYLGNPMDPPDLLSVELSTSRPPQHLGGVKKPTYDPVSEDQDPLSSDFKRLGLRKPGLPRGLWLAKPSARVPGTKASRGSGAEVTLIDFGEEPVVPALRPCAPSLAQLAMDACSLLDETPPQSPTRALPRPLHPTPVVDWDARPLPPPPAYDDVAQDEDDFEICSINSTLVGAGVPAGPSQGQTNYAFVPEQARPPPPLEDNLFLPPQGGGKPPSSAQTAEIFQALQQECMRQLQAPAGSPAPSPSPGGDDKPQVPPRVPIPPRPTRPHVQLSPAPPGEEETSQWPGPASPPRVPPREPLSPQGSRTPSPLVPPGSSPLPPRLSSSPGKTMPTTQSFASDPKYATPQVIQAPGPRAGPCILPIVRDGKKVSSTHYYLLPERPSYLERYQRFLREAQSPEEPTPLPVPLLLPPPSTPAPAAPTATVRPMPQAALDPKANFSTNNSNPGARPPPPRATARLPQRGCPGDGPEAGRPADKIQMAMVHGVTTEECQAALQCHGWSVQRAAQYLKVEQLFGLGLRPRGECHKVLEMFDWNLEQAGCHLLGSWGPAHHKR
Sequence of Angiopoietin-1 receptor (Homo sapiens) (Q02763 whole entry): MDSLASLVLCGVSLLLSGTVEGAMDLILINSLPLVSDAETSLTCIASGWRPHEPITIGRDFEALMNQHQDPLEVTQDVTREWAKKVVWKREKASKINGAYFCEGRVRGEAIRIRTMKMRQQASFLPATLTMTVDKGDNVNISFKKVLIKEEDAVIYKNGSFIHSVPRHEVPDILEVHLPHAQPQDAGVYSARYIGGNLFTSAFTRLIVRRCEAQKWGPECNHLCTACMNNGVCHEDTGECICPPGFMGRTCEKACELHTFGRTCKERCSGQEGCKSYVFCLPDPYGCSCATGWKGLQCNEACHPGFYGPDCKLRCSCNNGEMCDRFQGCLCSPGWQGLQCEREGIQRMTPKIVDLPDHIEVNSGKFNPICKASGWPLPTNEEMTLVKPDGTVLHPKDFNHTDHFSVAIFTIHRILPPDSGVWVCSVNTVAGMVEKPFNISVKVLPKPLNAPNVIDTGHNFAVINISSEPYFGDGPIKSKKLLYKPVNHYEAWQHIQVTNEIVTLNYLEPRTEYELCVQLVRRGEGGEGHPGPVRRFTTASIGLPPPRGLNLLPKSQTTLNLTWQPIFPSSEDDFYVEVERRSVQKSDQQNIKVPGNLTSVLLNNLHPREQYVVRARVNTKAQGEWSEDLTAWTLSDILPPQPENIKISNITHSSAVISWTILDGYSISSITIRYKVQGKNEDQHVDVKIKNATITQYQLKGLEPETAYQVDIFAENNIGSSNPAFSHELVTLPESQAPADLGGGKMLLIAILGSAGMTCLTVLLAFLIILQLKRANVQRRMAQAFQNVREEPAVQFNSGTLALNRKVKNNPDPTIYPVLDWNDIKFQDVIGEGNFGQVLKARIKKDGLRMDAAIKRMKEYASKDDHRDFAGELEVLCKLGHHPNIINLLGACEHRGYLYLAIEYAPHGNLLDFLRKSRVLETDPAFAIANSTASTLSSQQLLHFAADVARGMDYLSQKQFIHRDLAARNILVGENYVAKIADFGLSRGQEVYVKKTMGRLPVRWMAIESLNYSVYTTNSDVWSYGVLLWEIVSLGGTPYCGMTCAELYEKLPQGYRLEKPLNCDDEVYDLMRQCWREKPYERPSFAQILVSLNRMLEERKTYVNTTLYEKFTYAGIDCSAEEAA
Sequence of High affinity nerve growth factor receptor (Homo sapiens) (P04629 33-796 limits assumed): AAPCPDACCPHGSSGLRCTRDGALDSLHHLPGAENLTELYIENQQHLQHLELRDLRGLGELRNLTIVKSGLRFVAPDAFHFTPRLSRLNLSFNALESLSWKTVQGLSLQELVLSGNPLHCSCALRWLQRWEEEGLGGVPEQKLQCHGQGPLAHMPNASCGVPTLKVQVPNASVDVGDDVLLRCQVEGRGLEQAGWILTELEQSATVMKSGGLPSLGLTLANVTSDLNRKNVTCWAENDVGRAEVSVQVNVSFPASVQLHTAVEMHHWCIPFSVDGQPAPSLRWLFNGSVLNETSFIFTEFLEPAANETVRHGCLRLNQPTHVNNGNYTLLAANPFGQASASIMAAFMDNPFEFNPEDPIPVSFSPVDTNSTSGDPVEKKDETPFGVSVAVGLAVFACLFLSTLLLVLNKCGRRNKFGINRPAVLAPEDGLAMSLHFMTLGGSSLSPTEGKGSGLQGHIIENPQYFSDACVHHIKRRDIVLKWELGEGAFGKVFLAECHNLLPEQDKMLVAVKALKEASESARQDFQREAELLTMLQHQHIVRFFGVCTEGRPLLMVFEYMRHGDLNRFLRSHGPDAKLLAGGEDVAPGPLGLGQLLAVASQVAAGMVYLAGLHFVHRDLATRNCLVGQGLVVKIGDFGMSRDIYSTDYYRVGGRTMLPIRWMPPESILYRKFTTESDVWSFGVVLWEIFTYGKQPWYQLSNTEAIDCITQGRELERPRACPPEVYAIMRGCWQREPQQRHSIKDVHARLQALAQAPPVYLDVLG

For orientation: inhibition means the change of the read-out against control, counted positive when it falls. Take `N#Cc1cccc(Nc2ncc(-c3ccccc3)o2)c1`: the inhibition in assay [1] was -0.14%; in [2], 1.29%; in assay [3] it was 2.29%; in [4], 0.48%; in [5] it was 2.45%; in [6], 2.36%. Besides, the inhibition in assay [7] was 15.4%; in assay [8], 0.46%; in assay [9], 0.86%; in assay [10] it was -0.7%.
On to `CCn1c(-c2nonc2N)nc2cncc(C(=O)NCCNC)c21`, for which the inhibition is -6.01% in assay [1]; 2.57% in assay [2]; 4.27% in [3]; 5.54% in assay [4]; 7.24% in assay [5]; -0.07% in [6]. The inhibition was determined as 8.48% in assay [7], 2.67% in [8], 2.15% in assay [9] and 1.96% in [10].
Turning to `FC(F)(F)CNc1nccc(-c2cnn3ncccc23)n1`, the inhibition in assay [1] is -3.33%; in assay [2], 0.22%; in assay [3], 2.62%; in assay [4], 1.95%; in [5], 3.61%; in assay [6] it was 0.51%. For the same molecule, the inhibition in [7] was 4.99%; in [8], 0.71%; in [9], -0.17%; in assay [10], -0.41%.
`CCS(=O)(=O)c1ccc(OC)c(Nc2ncc(-c3cccc(F)c3)o2)c1`: the inhibition in [1] was found to be 1.66%; in [2] it was 9.86%; in assay [3], 37.2%; in assay [4], 4.21%; in [5], 14.1%; in assay [6] it was 27.4%. Besides, the inhibition in assay [7] was 76.5%; in assay [8], 2.97%; in [9] it was 13.2%; in assay [10], 6.84%.
With `CCCNc1cccc(-n2ncc3c(N/N=C/c4ccncc4)ncnc32)c1`, the inhibition was -2.86% in [1]; 2.52% in assay [2]; 7.76% in assay [3]; 8.93% in assay [4]; 36.2% in assay [5]; 9.78% in assay [6]. Also, the inhibition is 48% in assay [7], 0.38% in assay [8], 3.51% in assay [9] and -0.62% in assay [10].
Regarding `O=C(O[C@H]1CN[C@H](C#Cc2cc3ncnc(Nc4ccc(OCc5cccc(F)c5)c(Cl)c4)c3s2)C1)N1CCOCC1`, the inhibition in assay [1] was -2.54%; in assay [2], 5.08%; in assay [3], 4.41%; in assay [4], 2.8%; in [5], 7.75%; in assay [6], 4.45%. Further, the inhibition in assay [7] was determined as 21.9%; in [8], 2.09%; in [9] it was 2.88%; in assay [10] it was 1.47%.
For the molecule `COc1cc(N2CCN(C(C)C)CC2)ccc1Nc1nc(Nc2cccc3ncccc23)c2cc[nH]c2n1`, the inhibition in assay [1] is -0.52%; in assay [2] it was 0.93%; in assay [3] it was -0.14%; in [4], 3.15%; in [5], 7.32%; in assay [6], 0.11%. Moreover, the inhibition in [7] was 22.3%; in [8], 1.12%; in [9] it was 13.2%; in [10], 1.86%.
In the case of `CCS(=O)(=O)c1ccc(OC)c(Nc2ncc(-c3cccc(C(C)=O)c3)o2)c1`, the inhibition in assay [1] is -2.16%; in assay [2] it was 6.22%; in assay [3], 26.6%; in assay [4], 2.09%; in assay [5] it was 9.26%; in [6], 15.3%. Also, the inhibition in [7] came out at 66.9%; in [8], 1.65%; in assay [9], 6.5%; in assay [10] it was 4.29%.
Take `CNC(=O)c1sc(-n2cnc3cc(OC)c(OC)cc32)cc1OCc1ccccc1C(F)(F)F`: the inhibition in assay [1] was -4%; in assay [2], 1.74%; in assay [3], 9.64%; in assay [4], 2.19%; in [5], 9.86%; in assay [6] it was 4.58%. The inhibition was determined as 29.1% in assay [7], 1.43% in assay [8], 4.41% in assay [9] and 1.34% in [10].
For the molecule `CC(C)c1ccc(-c2cc(-c3c[nH]nc3-c3ccccn3)ccn2)cc1`, the inhibition in assay [1] stood at 1.09%; in assay [2] it was 2.3%; in assay [3], 2.11%; in [4] it was 4.71%; in [5] it was 6.64%; in assay [6], 0.85%. Moreover, the inhibition is -0.32% in assay [7], 0.23% in assay [8], 0.19% in assay [9] and 0.99% in [10].
Regarding `O=C(Nc1n[nH]c2nnc(-c3cccnc3)cc12)C1CC1`, the inhibition in assay [1] was 0.88%; in assay [2], 0.17%; in assay [3], 3.48%; in assay [4] it was 1.38%; in assay [5], 1.88%; in [6] it was -1.13%. Also, the inhibition in assay [7] worked out at 0.09%; in assay [8], 0.32%; in assay [9], 1.68%; in [10], 0.12%.
For the molecule `Nc1ncnc2occ(-c3ccc(NC(=O)Nc4cc(C(F)(F)F)ccc4F)cc3)c12`, the inhibition is -9.91% in [1]; 3.07% and -2.99% in assay [2]; 5.25% and -1.81% in assay [3]; 63.7% and 59.4% in [4]; 79% and 80.6% in [5]; 10.7% and 2.54% in assay [6]. Besides, the inhibition in [7] was 50% and 25.8%; in assay [8] it was 1.25% and -0.32%; in assay [9], 2.06% and -0.97%; in assay [10] it was 57.1% and 36.6%.
Turning to `O=C(O[C@H]1CN[C@H](C#Cc2cc3ncnc(Nc4ccc5c(cnn5Cc5ccccc5)c4)c3s2)C1)N1CCOCC1`, the inhibition in [1] came to 0.67%; in [2] it was 2.33%; in assay [3] it was 2.89%; in assay [4], 0.41%; in [5], 5.18%; in assay [6], 0.45%. In addition, the inhibition in assay [7] was 9.52%; in assay [8] it was -0.92%; in assay [9], -1.03%; in assay [10], -1.24%.
With `CNC(=O)c1ncccc1Nc1nc(Nc2cc3c(cc2OC)CCCN3C(=O)CN(C)C)nc2[nH]ccc12`, the inhibition was 1.95% in [1]; 5.55% in assay [2]; 7.76% in assay [3]; 1.81% in assay [4]; -0.04% in assay [5]; 50% in assay [6]. The inhibition in assay [7] turned out to be 73%; in assay [8], 2.4%; in assay [9] it was 10.8%; in assay [10] it was 5.07%.
Take `CS(=O)(=O)CCNCc1ccc(-c2ccc3ncnc(Nc4ccc(OCc5cccc(C(F)(F)F)c5)cc4)c3c2)o1`: the inhibition in [1] is -0.03%; in assay [2], 6.62%; in [3], 4.52%; in assay [4] it was 3.37%; in [5], 4.84%; in assay [6] it was 0.64%. For the same molecule, the inhibition in assay [7] came out at 5.33%; in assay [8], 0.49%; in assay [9], 0.96%; in [10] it was 2.16%.
